From the supplement of paper PMC6555819

Experiments:
Experiment in all cases: PBM binding z-score (relative to random genomic background probes); higher = stronger binding; sequences stand for … in GC…GCGATTGACAGCGTAGAATGAAGG
[1] = tested on: FXR:RXRa (NR concentration 270 nM, RXRa partner concentration 90 nM)
Procedure, shortened: (§1)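 Probes were double-stranded and carried 34-nt variable regions with direct-repeat seeds, single-nucleotide variants, half-site ablations and random human genomic background sequences, printed on custom Agilent 4×180K protein-binding microarrays. Arrays were incubated 1 h with ligand-free nuclear receptor dimers in PBS pH 7.4, 2% milk, 0.02% Triton X-100, 1 mM DTT, 0.2 mg/mL BSA and 0.4 mg/ml salmon testes DNA. Antibodies against each partner (one per run) detected binding, and scanned fluorescence was regression-normalized. Binding z-scores use the random background probes as reference.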

[2] = tested on: LXRa:RXRa (NR concentration 270 nM, RXRa partner concentration 90 nM)
Procedure, shortened: as §1

[3] = tested on: LXRa homodimer (NR concentration 270 nM)
Procedure, shortened: as §1

[4] = tested on: LXRb:RXRa (NR concentration 270 nM, RXRa partner concentration 90 nM)
Procedure, shortened: as §1

[5] = tested on: LXRb homodimer (NR concentration 270 nM)
Procedure, shortened: as §1

[6] = tested on: PPARa:RXRa (NR concentration 270 nM, RXRa partner concentration 90 nM)
Procedure, shortened: as §1

[7] = tested on: PPARg:RXRa (NR concentration 180 nM, RXRa partner concentration 90 nM)
Procedure, shortened: as §1

[8] = tested on: PPARg:RXRa 270nM:90nM, anti-RXR (NR concentration 270 nM, RXRa partner concentration 90 nM)
Procedure, shortened: as §1

[9] = tested on: PPARg:RXRa 30nM:10nM, anti-RXR (NR concentration 30 nM, RXRa partner concentration 10 nM)
Procedure, shortened: as §1

[10] = tested on: PPARg:RXRa 90nM:30nM, anti-RXR (NR concentration 90 nM, RXRa partner concentration 30 nM)
Procedure, shortened: as §1

[11] = tested on: PPARg:RXRa DBDmut IVT, anti-RXR (DBD mutation: RXRa K156A/R161A, NR concentration 270 nM, RXRa partner concentration 90 nM)
Procedure, shortened: as §1

[12] = tested on: PPARg:RXRa IVT, anti-PPARg (NR concentration 270 nM, RXRa partner concentration 90 nM)
Procedure, shortened: as §1

[13] = tested on: PPARg DBDmut:RXRa IVT, anti-PPARg (DBD mutation: PPARg1 K132A/R137A, NR concentration 270 nM, RXRa partner concentration 90 nM)
Procedure, shortened: as §1

[14] = tested on: PPARg DBDmut IVT, anti-PPARg (DBD mutation: PPARg1 K132A/R137A, NR concentration 270 nM)
Procedure, shortened: as §1

[15] = tested on: PPARg homodimer (NR concentration 180 nM)
Procedure, shortened: as §1

[16] = tested on: PXR:RXRa (NR concentration 270 nM, RXRa partner concentration 90 nM)
Procedure, shortened: as §1

[17] = tested on: PXR homodimer (NR concentration 270 nM)
Procedure, shortened: as §1

[18] = tested on: RARa:RXR (NR concentration 270 nM, RXRa partner concentration 90 nM)
Procedure, shortened: as §1

[19] = tested on: RARa homodimer (NR concentration 270 nM)
Procedure, shortened: as §1

[20] = tested on: RARb:RXRa (NR concentration 270 nM, RXRa partner concentration 90 nM)
Procedure, shortened: as §1

Row | Sequence | PBM binding z-score [1] | PBM binding z-score [2] | PBM binding z-score [3] | PBM binding z-score [4] | PBM binding z-score [5] | PBM binding z-score [6] | PBM binding z-score [7] | PBM binding z-score [8] | PBM binding z-score [9] | PBM binding z-score [10] | PBM binding z-score [11] | PBM binding z-score [12] | PBM binding z-score [13] | PBM binding z-score [14] | PBM binding z-score [15] | PBM binding z-score [16] | PBM binding z-score [17] | PBM binding z-score [18] | PBM binding z-score [19] | PBM binding z-score [20]
1 | CATACAGGGTGAGCTAGGCCAGAGTAGGGACGGC | 0.0783 | -0.27 | -0.348 | -0.501 | -0.241 | 0.234 | 0.608 | -0.129 | -0.308 | -0.186 | 0.503 | 1.32 | -0.282 | -0.518 | -0.692 | -0.394 | -0.379 | -0.0235 | -0.0733 | 0.894
2 | TAGCCTATGTCATTCAGGGGCCAGTATAGAAAGC | -0.275 | -0.326 | -0.461 | -0.0773 | 0.117 | -0.00609 | 0.175 | -0.205 | -0.271 | -0.159 | 0.367 | 0.511 | -0.0468 | 0.315 | -0.12 | -0.141 | -0.435 | 0.125 | -0.558 | 0.742
3 | TCATGTAGGTAAACAGGTGAAAGTCCGTAAGTTA | 0.441 | 0.537 | -0.185 | 0.487 | -0.709 | 2.46 | 3.06 | 3.74 | 3.38 | 3.64 | 4.93 | 5.27 | 0.599 | 0.663 | 1.08 | 0.463 | 0.296 | 0.664 | 0.834 | 0.451
4 | ATCGAAAGGTCGTGAGGTGAGTAAACAGAAAGGC | 5.42 | 3.82 | 0.314 | 3.14 | 0.648 | 5.03 | 3.9 | 4.4 | 1.22 | 2.97 | 0.111 | 2.34 | 1.06 | 0.746 | 1.39 | 2.84 | 0.0266 | 4.08 | 0.931 | 3.94
5 | CAAGCTAGGTCACAGAGGTCAAAGTCCGTGCGTA | 7.59 | 6.83 | 7.42 | 6.28 | 1.9 | 5.99 | 6.86 | 6.52 | 3.68 | 5.83 | 5.16 | 5.87 | 0.564 | 0.34 | 6.23 | 6.96 | 12.1 | 8.03 | 2.55 | 5.47
6 | CCTAGCAGGCCATGGTCACTCAAGCATTTCGCTT | -0.268 | -0.369 | -0.374 | -0.307 | -0.863 | -0.349 | -0.143 | -0.198 | -0.855 | -0.418 | 1.57 | 0.401 | -1.7 | -1.39 | -0.683 | -0.611 | -0.713 | -0.498 | -0.226 | 0.678
7 | GCAGACAGGTGAAACGCAGGTAACTAAGGGTGGC | -0.237 | 0.0308 | -0.755 | -0.289 | -0.873 | 0.88 | 0.651 | -0.421 | -0.539 | -0.453 | 0.562 | 0.741 | -0.406 | -0.735 | -0.84 | -0.388 | -0.493 | 0.156 | -0.657 | 0.531
8 | TCGAGTAGGTTAGTCGGGGCATTCCGCCAACATA | 0.02 | 0.121 | -0.495 | 0.444 | -0.721 | 0.661 | -0.328 | 0.877 | 1.07 | 0.912 | 2.34 | 2 | -0.206 | -0.88 | -0.0815 | 0.0285 | -0.57 | 0.175 | -0.691 | 0.585
9 | CCTCGGAGGACAGAAGCTCAGAGCTGTCCGCTTT | -0.605 | -0.517 | -0.873 | -1.16 | -0.889 | -1.83 | -0.876 | -1.61 | -1.52 | -1.69 | -0.36 | -1.19 | -1.19 | -2.47 | -1.01 | -1.09 | -1.12 | -1.41 | -0.553 | 0.0741
10 | AGAATGAGGTTAAGATCAGCGAAACAGAATACAT | 2.2 | 1.69 | -0.0518 | 1.54 | -0.0572 | 3.72 | 2.3 | 2.38 | 0.794 | 1.74 | 1.69 | 2.37 | 1.19 | 0.858 | -0.266 | 0.978 | 0.422 | 1.82 | 0.555 | 1.83
11 | CGCCCAAGGTCAGAGAGGTCAGTGAATGCCGAGT | 6.04 | 4.89 | 3.24 | 4.24 | -0.135 | 4.86 | 3.1 | 4.03 | 0.767 | 2.55 | 2.95 | 2.94 | -0.485 | -0.732 | 3.98 | 5.86 | 11.8 | 5.47 | 3.01 | 5.09
12 | TCAGACAGGCGAAGGTAACTCAGGTACGCAGTCG | 0.672 | 1.16 | -0.549 | 0.255 | -0.893 | 0.184 | 0.517 | 1.53 | 3.02 | 2.41 | 1.62 | -0.431 | -0.529 | -0.776 | -0.126 | 0.167 | -0.281 | 0.0245 | -0.553 | 0.0079
13 | CCTCGGAGGACAGGAGGTCAGAGCTGTCCGCTTT | 1.56 | 1.79 | 0.686 | 1.2 | -0.929 | 1.96 | -0.08 | 0.65 | -0.913 | -0.13 | 0.39 | 0.452 | -1.92 | -2.09 | 1.28 | 1.81 | -0.0765 | 2.05 | -0.0884 | 2.82
14 | CTCGAAAGGTCGGTTGACGTGAGTATACGGATAA | 1.71 | 1.46 | 0.0257 | 1.44 | 0.0927 | 2.2 | 0.565 | 0.822 | 0.194 | 0.528 | 0.129 | 0.68 | 0.821 | 0.0479 | 0.644 | 1.01 | -0.25 | 1.5 | -0.0456 | 2.91
